From PubChem BioAssay (NCATS)
Inconclusive results are not listed. The source made the active and inactive calls. The call rests on the fitted dose curve; in most records, active means well fitted curve in the direction sought with a large enough effect; inconclusive means small, poorly fitted or top-dose-only effect, or another doubt; inactive means no such curve, though single readings can be large; an effect the other way counts as inactive or inconclusive.

Legend:
[1] = molecular target: Rap guanine nucleotide exchange factor 3 (Homo sapiens) (UniProt O95398); experiment: Counterscreen qHTS for antagonist of cAMP-regulated guanine nucleotide exchange factor 3 (EPAC1) (AID 1645888); conditions: Rap1B-BODIPY-GDP nucleotide exchange, fluorescence; series mostly up to 30.8 µM;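 further: fluorescence loss as bound BODIPY-GDP is released from Rap1B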
Chain of Rap guanine nucleotide exchange factor 3 (Homo sapiens) (O95398 whole entry, looked up): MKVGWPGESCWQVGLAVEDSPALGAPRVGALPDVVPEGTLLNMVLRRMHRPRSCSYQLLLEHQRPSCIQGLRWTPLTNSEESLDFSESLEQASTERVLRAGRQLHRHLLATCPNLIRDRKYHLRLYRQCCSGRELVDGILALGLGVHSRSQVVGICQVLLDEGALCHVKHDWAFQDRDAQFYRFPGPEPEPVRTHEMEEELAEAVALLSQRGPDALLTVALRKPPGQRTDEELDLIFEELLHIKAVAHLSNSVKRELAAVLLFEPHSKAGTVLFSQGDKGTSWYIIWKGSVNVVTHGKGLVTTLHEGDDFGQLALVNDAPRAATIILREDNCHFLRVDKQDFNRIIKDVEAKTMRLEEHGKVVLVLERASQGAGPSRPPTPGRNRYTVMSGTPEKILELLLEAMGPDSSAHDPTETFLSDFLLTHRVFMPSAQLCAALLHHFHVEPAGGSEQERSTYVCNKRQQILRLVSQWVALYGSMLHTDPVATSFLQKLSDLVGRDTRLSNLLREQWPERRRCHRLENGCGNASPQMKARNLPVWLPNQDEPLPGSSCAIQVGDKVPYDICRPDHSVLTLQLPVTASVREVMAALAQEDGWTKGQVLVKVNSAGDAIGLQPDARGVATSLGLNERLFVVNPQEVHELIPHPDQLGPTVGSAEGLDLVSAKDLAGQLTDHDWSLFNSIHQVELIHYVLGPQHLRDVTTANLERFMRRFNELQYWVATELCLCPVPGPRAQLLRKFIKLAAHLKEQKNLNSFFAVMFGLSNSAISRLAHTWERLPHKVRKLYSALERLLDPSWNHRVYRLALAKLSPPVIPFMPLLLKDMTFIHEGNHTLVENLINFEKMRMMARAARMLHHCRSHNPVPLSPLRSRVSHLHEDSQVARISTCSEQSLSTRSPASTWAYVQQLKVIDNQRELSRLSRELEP
In short: (§1)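 Rap1B–BODIPY-GDP (250 nM) with 50 uM GDP; compounds pin-transferred to 9.74 nM–152 uM final (activator) or from 7.32 nM upwards (inhibitor). Fluorescence Ex/Em 480/540 nm read at 5 and 30 min, then after adding cAMP or buffer, at room temperature.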

[2] = molecular target: Rap guanine nucleotide exchange factor 3 (Homo sapiens) (UniProt O95398); experiment: Counterscreen qHTS for agonist of cAMP-regulated guanine nucleotide exchange factor 3 (EPAC1) (AID 1645889); conditions: EPAC1 Rap1B-BODIPY-GDP exchange, fluorescence; series mostly up to 30.8 µM; further: nearly all actives have a fitted effect of over 40% in size
In short: as §1

[3] = Viability counterscreen for antagonist of constitutive androstane receptor (CAR) against the NCATS DSHEA and TCM libraries (AID 1794837); conditions: CAR reporter cell line viability counterscreen, qHTS; series mostly up to 40 µM;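 further: compound exposure lasted 24 h before viability reading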
In short: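 HepG2-CYP2B6-hCAR cells, 2,500/well, were exposed 24 hr at 37C to substances together with 48 uM CITCO (final). Viability was read as CellTiter-Fluor fluorescence (Ex/Em 405/540 nm) after 1 hr.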

CCc1oc2ccccc2c1C(=O)c1cc(Br)c(O)c(Br)c1
outcome [1]: inactive | outcome [2]: inactive

C=C1c2cccc(O)c2C(O)=C2C(=O)[C@]3(O)C(O)=C(C(N)=O)C(=O)[C@@H](N(C)C)[C@@H]3[C@@H](O)[C@H]12
outcome [1]: inactive

CCCCCCCCCCCCCCCC(=O)O
outcome [3]: inactive
